The results in this text go back to PubChem BioAssay (Tox21).

Values joined by “and” are separate entries in the source; they are usually repeats but may differ in a detail not shown here. Equal entries are not always repeated. Records with an inconclusive call do not appear. More than one record can exist for a structure, and the calls need not agree. Active and inactive are the calls of the source. Unless noted, calls come from the whole dose curve.

The nature of test [1]: qHTS assay to identify small molecule antagonists of the sonic hedgehog signaling (Shh) pathway (AID 1259369). Note: nearly all actives have a fitted effect of over 45% in size. Note: potency is the fitted concentration of half-maximal effect. Summed up: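 Screening used 3T3Gli1-Luc cells at 2,000 per well, compounds delivered in DMSO, and conditioned medium as agonist stimulus; plates incubated 24hr at 37 C and 5% CO2 before a 30min luciferase step.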
Background: In qHTS, concentration-response curves come from the screen itself.

Test [2] has as its target Estrogen receptor beta (Homo sapiens) (UniProt Q92731). Put plainly: qHTS assay to identify small molecule agonists of the estrogen receptor beta (ER-beta) signaling pathway (AID 1259377; active = well fitted activation curve with a large enough effect in the signal ratio in the repeat runs, not every such curve was filed as active; the % refers to the signal ratio; note: potency is the fitted concentration of half-maximal effect). Put shortly:
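ER-beta-UAS-bla HEK293T (GripTite) cells carrying a UAS-driven beta-lactamase reporter, in medium with 2% charcoal-stripped FBS, were exposed to compounds for 16 hr at 37C; LiveBLAzer B/G FRET substrate was then added and fluorescence read after 2 hours at room temperature.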

Test [3] shares this target. Put plainly: qHTS assay to identify small molecule antagonists of the estrogen receptor beta (ER-beta) signaling pathway (AID 1259378; active = well fitted inhibition curve with a large enough effect in the signal ratio in the repeat runs, not every such curve was filed as active; the % refers to the signal ratio). Summed up:
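Antagonist mode: compounds added to beta-lactamase reporter HEK293T ER-beta-UAS cells stimulated with E2 (1nM final), 16 hr at 37C. LiveBLAzer B/G FRET substrate, 2 hours room temperature, fluorescence read-out.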

The nature of test [4]: qHTS assay to identify small molecule agonists of the androgen receptor (AR) signaling pathway in the presence of an antagonist - cell viability counter screen (AID 1259379; active = well fitted curve in the direction sought with a large enough effect in the repeat runs; an effect the other way counts as inactive or inconclusive; note: nearly all actives have a fitted effect of over 25% in size; note: potency is the fitted concentration of half-maximal effect;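 for activity change, negative = cytotoxicity: MDA-kb2 human breast cancer cells carrying an MMTV luciferase reporter; series mostly up to about 92 µM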). Put shortly:
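In MDA-kb2 cells (human breast carcinoma, MMTV-luciferase), compounds at 15 concentrations plus 3.0uM nilutamide; 16 hr, 37C, 0% CO2; CellTiter-Fluor fluorescence read for viability.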

Test [5] can be described thus: qHTS assay to identify small molecule agonists of the estrogen receptor beta (ER-beta) signaling pathway - cell viability counter screen (AID 1259380; active = well fitted curve in the direction sought with a large enough effect in the repeat runs; an effect the other way counts as inactive or inconclusive; note: nearly all actives have a fitted effect of over 30% in size; note: potency is the fitted concentration of half-maximal effect). Put shortly: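 Viability of ER-beta-UAS-bla HEK293T cells was determined by CellTiter-Glo luminescence following 16 hr treatment with test compounds at 37C.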
Test [6] can be described thus: qHTS assay to identify small molecule antagonists of the estrogen receptor beta (ER-beta) signaling pathway - cell viability counter screen (AID 1259382; active = well fitted curve in the direction sought with a large enough effect in the repeat runs; an effect the other way counts as inactive or inconclusive; note: series mostly up to about 92 µM; nearly all actives have a fitted effect of over 55% in size). Summed up:
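Tox21 10K library tested in qHTS format on ER-beta-bla HEK293T cells stimulated with 1nM E2; 16 hr treatment at 37C. Same-well CellTiter-Glo luminescence served as the cell viability measure.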

The nature of test [7]: qHTS assay to identify small molecule agonists or antagonists of the thyroid stimulating hormone receptor (TSHR) signaling pathway - wild type cell line counter screen (AID 1259384). Summed up:
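Counter screen in untransfected Hek293: compounds (15-point titration, triplicate) plus phosphodiesterase inhibitor Ro20-1724 added after 18 h plating; 30 min RT. Intracellular cAMP via competitive d2/cryptate immunoassay, 1 h incubation.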

Test [8] concerns the target Thyrotropin receptor (Homo sapiens) (UniProt P16473). Put plainly: qHTS assay to identify small molecule antagonists of the thyroid stimulating hormone receptor (TSHR) signaling pathway (AID 1259385). Note: nearly all actives have a fitted effect of over 20% in size. Note: potency is the fitted concentration of half-maximal effect. Put shortly:
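Antagonist mode: compound-treated TSHR-expressing HEK293 cells were stimulated with 1.5 ng/mL TSH (final) in presence of Ro20-1724 for 30 min at RT. HTRF cAMP detection after 1 h; each compound tested at 15 concentrations, triplicate.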

The target in test [9] is Estrogen receptor (Homo sapiens) (UniProt P03372). Put plainly: qHTS assay to identify small molecule agonists of the estrogen receptor alpha (ER-alpha) signaling pathway in the presence of an antagonist (AID 1259383). Note: top concentration of the series differs between compounds; nearly all actives have a fitted effect of over 15% in size. Put shortly: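 In VM7Luc4E2 cells, 4,000 per well, compounds at 15 concentrations were co-incubated 22hr at 37C with 10.0nM final ICI-182,780. Luminescence from the stably transfected 4×ERE-luciferase reporter was recorded 30min after ONE-Glo addition.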

Test [10] has as its target Androgen receptor (Homo sapiens) (UniProt P10275). Put plainly: qHTS assay to identify small molecule agonists of the androgen receptor (AR) signaling pathway in the presence of an antagonist (AID 1259381). Note: nearly all actives have a fitted effect of over 15% in size. Summed up:
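Here, 15-concentration compound series were pin-transferred onto MDA-kb2 MMTV-luciferase cells already dosed with nilutamide (3.0uM final). After 16hr at 37C, ONE-Glo was added and luminescence read 30min later at room temperature.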
% is set by controls: 0 for no effect and ±100 for the full control effect.

Sequence of Estrogen receptor beta (Homo sapiens) (Q92731 whole entry, looked up): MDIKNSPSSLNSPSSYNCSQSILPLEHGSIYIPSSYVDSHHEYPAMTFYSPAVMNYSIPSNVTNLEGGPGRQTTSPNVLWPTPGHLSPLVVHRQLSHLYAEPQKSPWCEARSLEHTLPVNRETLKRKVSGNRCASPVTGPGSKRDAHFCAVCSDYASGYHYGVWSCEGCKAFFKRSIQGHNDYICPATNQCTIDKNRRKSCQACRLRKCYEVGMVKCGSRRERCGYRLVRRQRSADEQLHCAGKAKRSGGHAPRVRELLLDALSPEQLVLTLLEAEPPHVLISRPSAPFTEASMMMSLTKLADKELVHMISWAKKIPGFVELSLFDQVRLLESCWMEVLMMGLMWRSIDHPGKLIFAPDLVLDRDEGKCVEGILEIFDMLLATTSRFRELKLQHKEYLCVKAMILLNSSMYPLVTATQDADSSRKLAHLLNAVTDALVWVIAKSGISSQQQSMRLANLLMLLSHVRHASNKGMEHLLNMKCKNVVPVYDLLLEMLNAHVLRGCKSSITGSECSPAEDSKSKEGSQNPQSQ
Sequence of Estrogen receptor (Homo sapiens) (P03372 whole entry, looked up): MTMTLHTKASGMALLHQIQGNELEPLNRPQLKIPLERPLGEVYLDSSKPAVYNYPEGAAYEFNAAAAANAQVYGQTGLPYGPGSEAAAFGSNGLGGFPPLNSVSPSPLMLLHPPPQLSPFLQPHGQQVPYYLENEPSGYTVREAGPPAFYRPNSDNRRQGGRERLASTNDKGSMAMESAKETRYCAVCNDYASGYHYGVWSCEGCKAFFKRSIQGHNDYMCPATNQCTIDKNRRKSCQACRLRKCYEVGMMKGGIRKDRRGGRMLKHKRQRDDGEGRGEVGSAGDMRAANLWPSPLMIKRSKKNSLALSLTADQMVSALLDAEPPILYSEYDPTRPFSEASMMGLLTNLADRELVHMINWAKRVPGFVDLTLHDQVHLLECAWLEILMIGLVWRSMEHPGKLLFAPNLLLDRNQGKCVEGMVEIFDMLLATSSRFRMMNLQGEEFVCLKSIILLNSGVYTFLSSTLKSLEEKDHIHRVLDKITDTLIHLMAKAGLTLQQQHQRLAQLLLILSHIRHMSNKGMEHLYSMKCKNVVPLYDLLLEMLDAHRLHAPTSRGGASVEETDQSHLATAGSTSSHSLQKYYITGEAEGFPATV
Sequence of Thyrotropin receptor (Homo sapiens) (P16473 whole entry, looked up): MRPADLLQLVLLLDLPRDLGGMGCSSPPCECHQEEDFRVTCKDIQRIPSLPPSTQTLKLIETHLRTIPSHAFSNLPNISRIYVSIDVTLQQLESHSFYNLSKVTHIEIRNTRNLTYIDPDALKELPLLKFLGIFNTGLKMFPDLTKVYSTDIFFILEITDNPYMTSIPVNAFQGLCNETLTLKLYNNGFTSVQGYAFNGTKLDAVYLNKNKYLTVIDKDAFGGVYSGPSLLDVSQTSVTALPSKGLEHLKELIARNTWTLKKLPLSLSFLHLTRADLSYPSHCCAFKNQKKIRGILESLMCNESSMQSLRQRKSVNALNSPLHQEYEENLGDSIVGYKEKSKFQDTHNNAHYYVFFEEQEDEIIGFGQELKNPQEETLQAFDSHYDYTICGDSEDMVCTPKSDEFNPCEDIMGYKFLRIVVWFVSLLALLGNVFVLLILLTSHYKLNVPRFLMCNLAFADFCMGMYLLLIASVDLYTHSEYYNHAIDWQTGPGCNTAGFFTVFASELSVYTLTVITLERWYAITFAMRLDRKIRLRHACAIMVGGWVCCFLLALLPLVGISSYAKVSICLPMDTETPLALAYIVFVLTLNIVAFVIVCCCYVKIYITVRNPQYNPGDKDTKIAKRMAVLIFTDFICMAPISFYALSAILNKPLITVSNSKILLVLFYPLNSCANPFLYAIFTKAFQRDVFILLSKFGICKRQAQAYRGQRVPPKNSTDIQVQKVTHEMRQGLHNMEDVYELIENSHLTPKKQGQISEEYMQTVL
Sequence of Androgen receptor (Homo sapiens) (P10275 whole entry, looked up): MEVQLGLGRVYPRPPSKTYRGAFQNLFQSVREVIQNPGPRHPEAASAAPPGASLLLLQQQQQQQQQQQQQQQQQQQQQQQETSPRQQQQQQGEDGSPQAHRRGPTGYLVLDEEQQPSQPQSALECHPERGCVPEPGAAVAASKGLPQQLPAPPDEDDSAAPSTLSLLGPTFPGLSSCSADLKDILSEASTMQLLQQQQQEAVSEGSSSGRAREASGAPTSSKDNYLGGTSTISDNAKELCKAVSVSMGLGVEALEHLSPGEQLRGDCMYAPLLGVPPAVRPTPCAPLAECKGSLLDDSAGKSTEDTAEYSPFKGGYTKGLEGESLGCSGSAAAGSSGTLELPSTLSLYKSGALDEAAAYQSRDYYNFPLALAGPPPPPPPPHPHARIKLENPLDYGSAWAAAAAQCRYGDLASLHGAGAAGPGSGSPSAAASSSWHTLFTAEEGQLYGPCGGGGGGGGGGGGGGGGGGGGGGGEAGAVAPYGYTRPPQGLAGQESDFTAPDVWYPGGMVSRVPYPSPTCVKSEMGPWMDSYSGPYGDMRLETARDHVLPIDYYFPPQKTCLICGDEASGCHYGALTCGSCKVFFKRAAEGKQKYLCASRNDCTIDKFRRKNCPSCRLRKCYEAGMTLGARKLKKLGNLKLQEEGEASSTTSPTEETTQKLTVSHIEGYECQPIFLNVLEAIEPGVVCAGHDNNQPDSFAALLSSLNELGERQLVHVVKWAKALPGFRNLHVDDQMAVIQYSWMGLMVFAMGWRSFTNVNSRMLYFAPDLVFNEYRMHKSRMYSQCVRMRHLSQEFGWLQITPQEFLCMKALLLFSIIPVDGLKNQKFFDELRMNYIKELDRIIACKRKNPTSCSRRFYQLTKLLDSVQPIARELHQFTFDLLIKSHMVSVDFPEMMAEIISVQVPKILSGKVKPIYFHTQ

Turning to `C=Cc1ccccc1C=C`, the Potency result in [1], in test [2], in test [3], in [4], in [5] and in test [6] was “inactive” in each case. Besides, the Potency entry in test [8] is “inactive”. Also, the result in test [7] was inactive.
On to `O=C1CCCCCCCCCCCCCCCO1`, for which the Potency result in [1], in test [2], in test [3], in [4], in test [5] and in test [6] was “inactive” in each case. Moreover, the Potency entry in test [9] and in test [8] was “inactive” in each case. In addition, the compound was called inactive in [7].
For the compound `C=Cc1cccc(C)c1`, the Potency entry in [1], in [2], in test [3], in [4], in test [5] and in [9] was “inactive” each time. In addition, the Potency entry in test [8] is “inactive”. The call in [7] was inactive.
`CCCC(=O)OCCc1ccccc1`: the Potency result in [1], in test [2], in [3], in test [4], in [5] and in test [8] was “inactive” in each case. Further, in test [7], the call was inactive.
Regarding `CC/C=C\CCCCCO`, the Potency entry in test [1], in test [2], in test [3], in test [4], in [5] and in test [6] was “inactive” in each case. Further, the Potency result in test [8] was “inactive”. In addition, the compound was called inactive in [7].
As to `C1CCC(SSC2CCCCC2)CC1`, the Potency result in test [1], in [2], in test [3], in [4], in [5] and in test [8] was “inactive” in each case. Moreover, the call in [7] was inactive.
`O=[N+]([O-])c1ccc(F)c(Cl)c1`: the Potency result in [1], in [2], in test [3], in test [4], in test [5] and in [6] was “inactive” throughout. In test [8], the Potency entry was “inactive”. For the same compound, in test [7], the result was inactive.
On to `Cc1ccc(-c2ccccc2)cc1`, for which the Potency result in test [1], in test [2], in test [3], in test [4], in test [5] and in [6] was “inactive” throughout. Also, the Potency entry in test [8] was “inactive”. In addition, the result in test [7] was inactive.
For the compound `CC(=O)CC(=O)Nc1ccc(S(=O)(=O)O)cc1`, the Potency result in [1], in test [2], in [3], in [4], in test [5] and in test [6] was “inactive” in each case. Also, the Potency result in test [9] and in test [8] was “inactive” each time.
For the compound `CCO[Si](OCC)(OCC)OCC`, the Potency entry in test [1], in [2], in test [3], in test [4], in test [5] and in test [6] was “inactive” throughout. The Potency entry in test [9] and in test [8] was “inactive” each time. The compound was classed as inactive in test [7].
As for `O=C1NC(=O)[C@@H]2CC=CC[C@H]12`, the Potency entry in test [1], in [2], in test [3], in test [4] and in [8] was “inactive” throughout. The Potency in test [5] is 27.3 µM (active). The result in test [7] was inactive.
Turning to `CC(C)(C)CC(C)(C)c1ccc(Nc2ccc(C(C)(C)CC(C)(C)C)cc2)cc1`, the activity change, negative = inhibition in test [1] is -12.5% [at 8.39 µM] (inactive); in test [8], 1.31% [at 8.39 µM] (inactive). For the same compound, the results for the activation in [2] and in test [9] were -0.0232% [at 8.39 µM] (inactive) and 1.18% [at 8.39 µM] (inactive), respectively. For the same compound, the activity, negative = inhibition in test [3] was -7.19% [at 8.39 µM] (inactive). For the same compound, the activity change, negative = cytotoxicity in test [4] was 1.22% [at 8.39 µM] (inactive); in [6] it was -9.43% [at 8.39 µM] (inactive). For the same compound, the cAMP activity change in [7] was 6.94% [at 8.39 µM] (inactive).
For `COc1cccc(OC)c1C(=O)O`, the Potency result in test [1], in test [2], in test [3], in test [4], in test [5] and in test [6] was “inactive” each time. In addition, the Potency entry in [8] is “inactive”. Further, the outcome in test [7] was inactive.
Take `O=C1C(c2[nH]c3ccc(S(=O)(=O)O)cc3c2O)=Nc2ccc(S(=O)(=O)O)cc21`: the Potency result in [1], in test [2], in test [3], in test [5] and in test [6] was “inactive” each time.
As to `Cc1cccc(C)c1NC(=O)c1ccc(N)cc1`, the Potency entry in test [1], in test [2], in test [3], in test [4], in test [6] and in test [8] was “inactive” each time. Besides, the result in test [10] and in [7] was inactive.
Consider `COc1ccc(NC(=O)CC(C)=O)cc1`, for which the Potency entry in [1], in test [2], in test [3], in test [4], in test [5] and in test [6] was “inactive” each time. Further, in [8], the Potency entry was “inactive”. The outcome in [7] was inactive.
Consider `CCCCCCCCCCCC(=O)OCC(C)OC(=O)CCCCC(=O)O` (stereo not drawn), for which the Potency entry in test [1], in test [2], in [3], in [4], in test [5] and in test [6] was “inactive” throughout. Also, the Potency entry in [9] and in test [8] was “inactive” throughout. Also, the result in test [7] was inactive.
Regarding `O[C@@H]([C@H](O)[C@H](O)CBr)[C@H](O)CBr`, the Potency result in test [1], in test [2], in [3], in [4], in [5] and in [6] was “inactive” throughout. Further, the call in test [7] was inactive.
In the case of `CCCCOC(=O)CC`, the Potency result in test [1], in test [2], in test [3], in [4], in [5] and in test [6] was “inactive” in each case. Besides, the Potency entry in test [8] was “inactive”. The compound was classed as inactive in test [7].
Regarding `Oc1ccccc1O`, the Potency in test [1] is 874 nM (active) and inactive; in test [2], 22 µM (active) and 24.3 µM (active). Also, the Potency result in test [3], in test [4], in test [5], in test [6] and in test [8] was “inactive” in each case. In test [7], the call was inactive.
Take `CCc1cccc(CC)c1NC(=O)CN(CC(=O)O)CC(=O)O`: the Potency entry in test [1], in test [2], in [3], in test [4], in [5] and in test [6] was “inactive” in each case. The Potency entry in test [9] and in [8] was “inactive” each time. Moreover, the compound was classed as inactive in test [7].
As for `Sc1nc2ccccc2s1`, the Potency in test [1] is 54.5 µM (active). In addition, the Potency result in test [2], in test [3], in [4], in test [5] and in test [8] was “inactive” in each case.
Take `Cc1c(C)c2c(c(C)c1O)CC[C@@](C)(CCC[C@H](C)CCC[C@H](C)CCCC(C)C)O2`: the Potency entry in [1], in test [2], in test [3], in test [4], in [5] and in test [6] was “inactive” in each case. The Potency entry in [9] and in test [8] was “inactive” each time. The compound was classed as inactive in test [7].
For `Cc1ccc(N/N=c2\c(=O)cc/c(=N\Nc3ccc(S(=O)(=O)O)cc3)c2=O)c(C)c1`, the Potency result in test [1], in test [2], in [3], in test [5], in [6] and in [9] was “inactive” in each case. The Potency entry in [8] was “inactive”. In addition, the Potency in test [4] is 27.3 µM (active). Further, the call in test [7] was inactive.
As to `CCCCC(CC)CN1CN(CC(CC)CCCC)CC(C)(N)C1` (stereo not drawn), the Potency result in test [1], in test [2], in test [3], in test [6] and in [9] was “inactive” each time. The Potency in [4] and in test [8] was 21.1 µM (active) in each case. For the same compound, the result in test [10] and in [7] was inactive.
